These results are taken from PubChem BioAssay.

Test [1] in a line: viability loss in pontine glioma line – cell-based, SU-DIPG-XVII, MIPE5.0, CellTiter-Glo, qHTS, dose response (AID 1347060; cut-off not given, nearly all actives have AC50 up to about 26 µM;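 as to AC50: cells exposed to compound for 48 hours before viability readout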). The settings on record: CellTiter-Glo ATP luminescence. A general note: In ATP-based viability assays light output follows the ATP content of the culture.
A short description of test [2]: viability loss in pontine glioma line – cell-based, SU-DIPG-XIII, MIPE4.0, CellTiter-Glo, qHTS, dose response (AID 1347061; cut-off not given, nearly all actives have AC50 up to about 37 µM;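 also: cells exposed to compound for 48 hours before readout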). The note with it: CellTiter-Glo ATP luminescence.
A short description of test [3]: viability loss in pontine glioma line – cell-based, JHH-DIPG-1, MIPE4.0, CellTiter-Glo, qHTS, dose response (AID 1347062; cut-off not given, nearly all actives have AC50 up to about 27 µM;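 as to AC50: cells exposed to compound for two days before readout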). The settings on record: JHH-DIPG-1 viability, CellTiter-Glo ATP luminescence.
A short description of test [4]: viability loss in pontine glioma line – cell-based, SU-DIPG-IV, MIPE4.0, CellTiter-Glo, qHTS, dose response (AID 1347063; cut-off not given, nearly all actives have AC50 up to about 30 µM;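 also: compound exposure lasted 48 hours before the viability readout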). The settings on record: CellTiter-Glo ATP luminescence.
The nature of test [5]: viability loss in pontine glioma line – cell-based, SU-DIPG-XXV, MIPE5.0, CellTiter-Glo, qHTS, dose response (AID 1347065; cut-off not given, nearly all actives have AC50 up to about 26 µM;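 also: cells exposed to compound for 48 hours before ATP readout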). The note with it: CellTiter-Glo ATP luminescence.
The nature of test [6]: growth inhibition of DIPG cells – cell-based, MIPE4.0 library, CellTiter-Glo luminescence, qHTS (AID 1347066; cut-off not given, nearly all actives have AC50 up to about 30 µM;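 also: cells exposed to compound for 48 hours before readout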). The note with it: SU-DIPG-VI viability, CellTiter-Glo ATP luminescence.
A short description of test [7]: viability loss with induced miR-34 in A549 – imaging, A549 dox-inducible miR-34, nuclei and caspase counts, primary screen (AID 1347080;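 active = compounds whose cell count with miR-34 switched on is under 0.7 times the count with it off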). The settings on record: A549 miR-34 inducible, Hoechst nuclei count, 48 h.
Test [8] can be described thus: compounds altering HSF1 focus formation in cells – imaging, Selleck Cancer Library (AID 1347162; in the data active = plate-normalised HSF1 focus index below about 0.46). The note with it: human cells, HSF1 nuclear foci imaging, at 10 µM; SSMD: measured here: HSF1 foci SSMD mean; cell count: measured here: cell number; plate-normalised HSF1 focus index: stronger effect = lower value.
Test [9] in a line: drug combination growth inhibition, ovarian cancer – cell-based, oncology-focused library, rucaparib conditional, profiling panel (AID 1508598). The note with it: patient-derived ovarian cancer cells, CellTiter-Glo viability, 144 h, stronger effect = lower value.
The nature of test [10]: JHH-DIPG-1 glioma cell viability, MIPE5.0 library, CellTiter-Glo luminescence, qHTS (AID 1347067; cut-off not given, nearly all actives have AC50 up to about 26 µM;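 also: cells exposed to compound for 48 hours before readout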). The settings on record: JHH-DIPG-1 glioma viability, CellTiter-Glo ATP luminescence.
Test [11] in a line: growth inhibition of DIPG cells – cell-based, MIPE5.0 library, qHTS (AID 1347068; cut-off not given, nearly all actives have IC50 up to about 30 µM). The note with it: SU-DIPG-XXV viability.
Test [12] can be described thus: MELAS cybrid and Rieske KO viability enhancers – cell-based, MELAS cybrids, Rieske KO mouse fibroblasts, CellTiter-Glo, primary screen (AID 1508586;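 active = mean z-score across replicates of 1.96 or higher in either the MELAS or the Rieske mutant cell line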;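 also: z relative to plate mean and SD of compound and empty wells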). The note with it: low glucose.
[13] abbreviates: stronger effect = lower value, cell number ratio, induced over uninduced.
[14] abbreviates: measured here: relative caspase fold change +Dox/-Dox.
Where [15] appears, read: measured here: total cells with miR-34 induction, stronger effect = lower value.
Setting [16] is: measured here: total cells without miR-34 induction.

Inconclusive results are not listed. Active and inactive are the calls of the source.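 The calls were made as follows, unless noted: active = normalized viability below 100% at a tested concentration; inactive = the rest.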

Consider `CC(C)[C@H](C(=O)Nc1ccc(C(=O)NO)cc1)c1ccccc1`, for which the AC50 – broadly, the concentration at which the activity in the assay is half-maximal – was 1.86 µM (active) in [1]; 3.72 µM (active) in test [2]; 1.87 µM (active) in test [3]; 2.35 µM (active) in test [4]; 1.32 µM (active) in test [5]; 0.833 µM (active) in test [6]. The fold change in [7] (setting [13]) is 0.834 (inactive); in [7] (setting [14]), 1.7. Moreover, the cell count in test [7] (setting [15]) is 1610; in [7] (setting [16]) it was 1930; in [8] it was 7300. This compound registered an SSMD in [8] of -4.69. Besides, in [8], the plate-normalised HSF1 focus index is 0.833 (inactive). The viability (in general, a read-out of living cells in per cent, often relative to untreated cells) was 112% (inactive) in [9] (at 0.000305 µM, OCI-C5x cells, with rucaparib 10 µM, 100% = cells with rucaparib alone); 136% (inactive) in [9] (at 0.000305 µM, OCI-C5x cells, without rucaparib); 105% (inactive) in [9] (at 0.000305 µM, OCI-P5x cells, with rucaparib 20 µM, 100% = cells with rucaparib alone); 114% (inactive) in [9] (at 0.000305 µM, OCI-P5x cells, without rucaparib); 116% (inactive) in test [9] (at 0.00122 µM, OCI-C5x cells, with rucaparib 10 µM, 100% = cells with rucaparib alone); 139% (inactive) in test [9] (at 0.00122 µM, OCI-C5x cells, without rucaparib). Also, the viability was 102% (inactive) in test [9] (at 0.00122 µM, OCI-P5x cells, with rucaparib 20 µM, 100% = cells with rucaparib alone); 116% (inactive) in test [9] (at 0.00122 µM, OCI-P5x cells, without rucaparib); 104% (inactive) in test [9] (at 0.00488 µM, OCI-C5x cells, with rucaparib 10 µM, 100% = cells with rucaparib alone); 135% (inactive) in [9] (at 0.00488 µM, OCI-C5x cells, without rucaparib); 87.9% (active) in test [9] (at 0.00488 µM, OCI-P5x cells, with rucaparib 20 µM, 100% = cells with rucaparib alone); 107% (inactive) in test [9] (at 0.00488 µM, OCI-P5x cells, without rucaparib). In addition, the viability in [9] (at 0.0195 µM, OCI-C5x cells, with rucaparib 10 µM, 100% = cells with rucaparib alone) was 101% (inactive); in test [9] (at 0.0195 µM, OCI-C5x cells, without rucaparib), 139% (inactive); in test [9] (at 0.0195 µM, OCI-P5x cells, with rucaparib 20 µM, 100% = cells with rucaparib alone), 89.2% (active); in test [9] (at 0.0195 µM, OCI-P5x cells, without rucaparib), 110% (inactive); in test [9] (at 0.0781 µM, OCI-C5x cells, with rucaparib 10 µM, 100% = cells with rucaparib alone), 99.7% (active); in [9] (at 0.0781 µM, OCI-C5x cells, without rucaparib) it was 145% (inactive). Further, the viability in test [9] (at 0.0781 µM, OCI-P5x cells, with rucaparib 20 µM, 100% = cells with rucaparib alone) is 82.7% (active); in test [9] (at 0.0781 µM, OCI-P5x cells, without rucaparib), 92.5% (active); in test [9] (at 0.313 µM, OCI-C5x cells, with rucaparib 10 µM, 100% = cells with rucaparib alone) it was 46.8% (active); in test [9] (at 0.313 µM, OCI-C5x cells, without rucaparib), 41.1% (active); in test [9] (at 0.313 µM, OCI-P5x cells, with rucaparib 20 µM, 100% = cells with rucaparib alone), 49.2% (active); in [9] (at 0.313 µM, OCI-P5x cells, without rucaparib), 66.8% (active). For the same compound, the viability in [9] (at 1.25 µM, OCI-C5x cells, with rucaparib 10 µM, 100% = cells with rucaparib alone) is 10.3% (active); in test [9] (at 1.25 µM, OCI-C5x cells, without rucaparib), 11% (active); in test [9] (at 1.25 µM, OCI-P5x cells, with rucaparib 20 µM, 100% = cells with rucaparib alone), 31.4% (active); in test [9] (at 1.25 µM, OCI-P5x cells, without rucaparib), 39.9% (active); in test [9] (at 5 µM, OCI-C5x cells, with rucaparib 10 µM, 100% = cells with rucaparib alone), 5.04% (active); in test [9] (at 5 µM, OCI-C5x cells, without rucaparib), 5.5% (active). Besides, the viability in [9] (at 5 µM, OCI-P5x cells, with rucaparib 20 µM, 100% = cells with rucaparib alone) was 2.82% (active); in [9] (at 5 µM, OCI-P5x cells, without rucaparib), 3.14% (active).
With `CCN1CCN(CC(=O)Nc2ccc(-c3cccc4c(=O)cc(N5CCOCC5)oc34)c3sc4ccccc4c23)CC1`, the AC50 is 9.1 µM (active) in test [1]; 18.7 µM (active) in [2]; 16.6 µM (active) in test [3]; 11.8 µM (active) in test [4]; 6.45 µM (active) in test [5]; 5.9 µM (active) in test [6]. For the same compound, the AC50 in [10] is 12.9 µM (active).
`C1Cc2[nH]nc(-c3nn[nH]n3)c2C1`: the outcome in test [1], in [2], in test [3], in [4], in [5] and in [6] was inactive. Moreover, the compound was classed as inactive in [10] and in [11].
As to `CC(C)n1cnc2c(NCCc3ccc(O)cc3)nc(-c3csc4ccccc34)nc21`, the AC50 in [1] is 18.6 µM (active); in test [2], 7.43 µM (active); in test [3], 18.7 µM (active); in test [4] it was 10.5 µM (active); in [5], 18.6 µM (active); in test [6] it was 20.9 µM (active). The AC50 in test [10] is 13.2 µM (active). For the same compound, the outcome in test [11] was inactive. The values for the fold change in [7] (setting [13]) and in test [7] (setting [14]) were 0.908 (inactive) and 0.471, respectively. Besides, the cell count turned out to be 6480 in test [7] (setting [15]) and 7140 in [7] (setting [16]). Besides, the z-score in test [12] (MELAS cybrid survival, CellTiter-Glo 48 h, stronger effect = higher value) is -0.0908 (inactive); in [12] (Rieske KO mouse fibroblast survival, CellTiter-Glo 72 h), 0.499.
